Read-out in assay [1]: Macrophage colony-stimulating factor (MCSF), CSF1 (gene 1435)
Put plainly: BSK_hDFCGF_MCSF: BioMAP Diversity Plus: hDFCGF Assay for Macrophage colony-stimulating factor (MCSF) Biomarker Activity (AID 2283060). As to conditions: primary human foreskin fibroblasts; actives raise or lower the signal. The gist of the method: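 ELISA read-out of M-CSF in human dermal foreskin fibroblast cultures, 24 h after chemical dosing; gain or loss of signal fitted bidirectionally relative to DMSO baseline.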

The nature of assay [2]: BSK_hDFCGF_SRB: Viability Assessment in the BioMAP Diversity Plus: hDFCGF Assay (AID 2283061).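 Note: cells exposed to compound for 24 h before the read.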 As to conditions: primary human foreskin fibroblasts. The gist of the method: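 Primary human foreskin fibroblasts; 24 h post-dose; fixed 10% TCA, stained 0.1% SRB, A560 read; total protein as overt cytotoxicity measure; curves fit bidirectionally vs DMSO control.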
Read-out in assay [3]: TIMP metallopeptidase inhibitor 1 (TIMP1), TIMP1 (gene 7076)
Put plainly: BSK_hDFCGF_TIMP1: BioMAP Diversity Plus: hDFCGF Assay for TIMP metallopeptidase inhibitor 1 (TIMP1) Biomarker Activity (AID 2283062). As to conditions: primary human foreskin fibroblasts; actives raise or lower the signal. The gist of the method:
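ELISA readout of TIMP-1 from human dermal foreskin fibroblast cultures 24 h post-dosing. Curves were fitted in both directions against DMSO baseline, with SRB total-protein staining in parallel cultures as a cytotoxicity check.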

Read-out in assay [4]: Monokine induced gamma interferon (MIG), CXCL9 (gene 4283)
Put plainly: BSK_hDFCGF_MIG: BioMAP Diversity Plus: hDFCGF Assay for Monokine induced gamma interferon (MIG) Biomarker Activity (AID 2283063). As to conditions: primary human foreskin fibroblasts; actives raise or lower the signal. The method, boiled down:
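Fibroblasts (human foreskin, primary) dosed, 24 h, MIG by ELISA; fit bidirectional vs DMSO.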

Read-out in assay [5]: Matrix Metallopeptidase 1 (MMP1), MMP1 (gene 4312)
The assay is described as follows: BSK_hDFCGF_MMP1: BioMAP Diversity Plus: hDFCGF Assay for Matrix Metallopeptidase 1 (MMP1) Biomarker Activity (AID 2283064). As to conditions: primary human foreskin fibroblasts; actives raise or lower the signal. The method, boiled down: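 Primary human foreskin fibroblasts exposed to chemicals for 24 h; MMP1 measured by ELISA. Cytotoxicity tracked by SRB staining in parallel cultures; bidirectional fit relative to DMSO.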

Read-out in assay [6]: Plasminogen activator inhibitor-1 (PAI1), SERPINE1 (gene 5054)
Put plainly: BSK_hDFCGF_PAI1: BioMAP Diversity Plus: hDFCGF Assay for Plasminogen activator inhibitor-1 (PAI1) Biomarker Activity (AID 2283066). As to conditions: primary human foreskin fibroblasts; actives raise or lower the signal. The method, boiled down: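 Human foreskin fibroblasts in the hDFCGF system were dosed with compound for 24 h; PAI-1 was quantified by ELISA. Bidirectional curve fitting used DMSO as negative control and baseline.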

Read-out in assay [7]: Intercellular Adhesion Molecule 1 (ICAM1), ICAM1 (gene 3383)
Put plainly: BSK_KF3CT_ICAM1: BioMAP Diversity Plus: KF3CT Assay for Intercellular Adhesion Molecule 1 (ICAM1) Biomarker Activity (AID 2283067). As to conditions: primary human keratinocytes with fibroblasts; actives raise or lower the signal. The gist of the method: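 ELISA readout of ICAM-1; KF3CT human skin co-culture (keratinocytes + foreskin fibroblasts), 24 h post-dose; gain/loss fit vs DMSO baseline.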

Read-out in assay [8]: Interferon-gamma inducible Protein 10 (IP10), CXCL10 (gene 3627)
Put plainly: BSK_KF3CT_IP10: BioMAP Diversity Plus: KF3CT Assay for Interferon-gamma inducible Protein 10 (IP10) Biomarker Activity (AID 2283068). As to conditions: primary human keratinocytes with fibroblasts; actives raise or lower the signal. The method, boiled down: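 In a primary skin co-culture of keratinocytes and fibroblasts, IP-10 is quantified by ELISA at 24 h after dosing. SRB staining of parallel wells monitors overt toxicity. Curves are fitted both directions against DMSO.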

A short description of assay [9]: BSK_KF3CT_SRB: Viability Assessment in the BioMAP Diversity Plus: KF3CT Assay (AID 2283069).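 Note: total protein by sulforhodamine B staining as a cytotoxicity measure; read 24 h after compound addition.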 As to conditions: primary human keratinocytes with fibroblasts. The method, boiled down: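 Human keratinocyte and foreskin fibroblast co-culture exposed to chemical for 24 h. Total protein measured in parallel cultures by 0.1% sulforhodamine B staining after 10% TCA fixation, read at 560 nm; bidirectional fit relative to DMSO.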

Read-out in assay [10]: Interleukin-1 alpha (IL1a), IL1A (gene 3552)
The assay is described as follows: BSK_KF3CT_IL1a: BioMAP Diversity Plus: KF3CT Assay for Interleukin-1 alpha (IL1a) Biomarker Activity (AID 2283070). As to conditions: primary human keratinocytes with fibroblasts; actives raise or lower the signal. The gist of the method:
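Primary human keratinocyte plus foreskin fibroblast co-culture, dosed and measured at 24 h in 96-well plates. IL-1a level quantified by ELISA; bidirectional fit relative to DMSO.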

Read-out in assay [11]: TIMP metallopeptidase inhibitor 2 (TIMP2), TIMP2 (gene 7077)
Put plainly: BSK_KF3CT_TIMP2: BioMAP Diversity Plus: KF3CT Assay for TIMP metallopeptidase inhibitor 2 (TIMP2) Biomarker Activity (AID 2283071). As to conditions: primary human keratinocytes with fibroblasts; actives raise or lower the signal. The method, boiled down: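 Human primary keratinocyte/foreskin fibroblast co-culture dosed with chemical and sampled at 24 h. TIMP-2 levels quantified by ELISA; bidirectional fitting against DMSO negative control as baseline.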

Read-out in assay [12]: Transforming growth factor beta 1 (TGFb1), TGFB1 (gene 7040)
Put plainly: BSK_KF3CT_TGFb1: BioMAP Diversity Plus: KF3CT Assay for Transforming growth factor beta 1 (TGFb1) Biomarker Activity (AID 2283072). As to conditions: primary human keratinocytes with fibroblasts; actives raise or lower the signal. The method, boiled down:
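Human keratinocyte plus foreskin fibroblast primary co-culture, dosed with chemical for 24 h. TGF-b1 quantified by ELISA. Activity fitted bidirectionally against DMSO negative control as baseline.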

Read-out in assay [13]: C-C motif chemokine 2 (Homo sapiens) (UniProt P13500)
Put plainly: BSK_KF3CT_MCP1: BioMAP Diversity Plus: KF3CT Assay for Monocyte Chemoattractant Protein 1 (MCP1/CCL2) Biomarker Activity (AID 2283073). As to conditions: primary human keratinocytes with fibroblasts; actives raise or lower the signal. The method, boiled down: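 KF3CT skin co-culture (keratinocytes/foreskin fibroblasts), 24 h post-dose; MCP-1 by ELISA; gain/loss of signal fit bidirectionally vs DMSO baseline.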

Read-out in assay [14]: Matrix Metallopeptidase 9 (MMP9), MMP9 (gene 4318)
The assay is described as follows: BSK_KF3CT_MMP9: BioMAP Diversity Plus: KF3CT Assay for Matrix Metallopeptidase 9 (MMP9) Biomarker Activity (AID 2283074).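 For AC50: MMP9 protein level quantified by ELISA in the co-culture.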 As to conditions: primary human keratinocytes with fibroblasts; actives raise or lower the signal. The gist of the method: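 Human keratinocyte and foreskin fibroblast co-culture exposed to chemicals for 24 h; MMP9 biomarker measured by ELISA, bidirectional fitting relative to DMSO; cytotoxicity tracked by SRB total protein staining in parallel cultures.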

Read-out in a further assay: CD40, CD40 (gene 958)
Put plainly: BSK_LPS_CD40: BioMAP Diversity Plus: LPS Assay for CD40 Biomarker Activity (AID 2283076). As to conditions: primary human HUVEC with PBMC; actives raise or lower the signal. The gist of the method: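 ELISA readout of CD40 in HUVEC/PBMC co-culture (BSK_LPS system), 24 h post-dosing; bidirectional curve fit, DMSO baseline; parallel SRB total-protein staining for cytotoxicity.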

Read-out in assay [15]: E-selectin (Homo sapiens) (UniProt P16581)
The assay is described as follows: BSK_LPS_Eselectin: BioMAP Diversity Plus: LPS Assay for Eselectin Biomarker Activity (AID 2283077). As to conditions: primary human HUVEC with PBMC; actives raise or lower the signal. The gist of the method:
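ELISA readout of E-selectin, 24 h post-dose, HUVEC + PBMC co-culture (LPS system). Gain or loss of signal vs DMSO baseline, bidirectional fit.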

Read-out in assay [16]: Interleukin-8 (IL8), CXCL8 (gene 3576)
Put plainly: BSK_LPS_IL8: BioMAP Diversity Plus: LPS Assay for Interleukin-8 (IL8) Biomarker Activity (AID 2283078). As to conditions: primary human HUVEC with PBMC; actives raise or lower the signal. The gist of the method: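 HUVEC + PBMC co-culture, LPS-activated; test chemicals dosed, IL-8 read by ELISA at 24 h. Bidirectional curve fit vs DMSO baseline (gain or loss of signal).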

A short description of assay [17]: BSK_LPS_SRB: Viability Assessment in the BioMAP Diversity Plus: LPS Assay (AID 2283079).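 Note: total protein by sulforhodamine B absorbance as a cytotoxicity measure; measured one day after compound addition; fitted in both directions against DMSO so loss or gain of signal counts.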 As to conditions: primary human HUVEC with PBMC. The method, boiled down: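 HUVEC + PBMC co-culture, LPS-stimulated; compound 24 h. 10% TCA fix, 0.1% SRB stain, A560. Bidirectional fit vs DMSO.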
Read-out in assay [18]: urokinase plasminogen activator (uPA), PLAU (gene 5328)
Put plainly: BSK_KF3CT_uPA: BioMAP Diversity Plus: KF3CT Assay for urokinase plasminogen activator (uPA) Biomarker Activity (AID 2283075). As to conditions: primary human keratinocytes with fibroblasts; actives raise or lower the signal. The gist of the method: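 Primary human keratinocyte/foreskin fibroblast co-culture exposed to chemical; uPA measured by ELISA at 24 h. Bidirectional fit versus DMSO, with parallel SRB total-protein staining for cytotoxicity.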

Read-out in assay [19]: Vascular cell adhesion molecule 1 (VCAM1), VCAM1 (gene 7412)
The assay is described as follows: BSK_hDFCGF_VCAM1: BioMAP Diversity Plus: hDFCGF Assay for Vascular cell adhesion molecule 1 (VCAM1) Biomarker Activity (AID 2283065). As to conditions: primary human foreskin fibroblasts; actives raise or lower the signal. The gist of the method:
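ELISA read-out of VCAM-1 on human skin fibroblasts, 24 h post-dose; gain or loss of signal fitted bidirectionally against DMSO baseline.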

Active and inactive are the calls of the source. Rule for the calls: active = hit-call score of the fitted dose curve at least 0.9, where 1 is the maximum; inactive = score below 0.9.

The term AC50 denotes the concentration giving half of the maximal activity seen.

E-selectin (Homo sapiens), sequence (P16581 whole entry, looked up): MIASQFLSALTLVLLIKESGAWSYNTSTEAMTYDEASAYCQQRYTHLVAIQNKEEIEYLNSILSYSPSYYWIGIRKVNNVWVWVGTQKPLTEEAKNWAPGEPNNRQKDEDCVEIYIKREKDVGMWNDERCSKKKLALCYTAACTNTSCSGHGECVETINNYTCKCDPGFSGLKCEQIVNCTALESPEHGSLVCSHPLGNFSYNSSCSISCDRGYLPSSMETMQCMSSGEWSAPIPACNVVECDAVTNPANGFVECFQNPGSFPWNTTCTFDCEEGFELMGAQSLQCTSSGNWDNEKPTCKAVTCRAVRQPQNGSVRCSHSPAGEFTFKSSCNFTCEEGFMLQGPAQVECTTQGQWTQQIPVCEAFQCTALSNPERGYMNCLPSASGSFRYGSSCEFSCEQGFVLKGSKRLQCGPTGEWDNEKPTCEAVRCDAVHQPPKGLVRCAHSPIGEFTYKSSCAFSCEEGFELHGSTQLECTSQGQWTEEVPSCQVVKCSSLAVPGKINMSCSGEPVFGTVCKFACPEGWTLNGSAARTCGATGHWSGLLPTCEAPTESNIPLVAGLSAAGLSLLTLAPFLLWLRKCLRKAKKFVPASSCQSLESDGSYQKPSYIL

Take `CCOP(=S)(OCC)SCSc1ccc(Cl)cc1`: the AC50 in [1] was 14.4 µM (active); in [10], 3.12 µM (active); in assay [11], 533 nM (active); in assay [12], 59.2 nM (active); in [14], 324 nM (active); with CD40, CD40 (gene 958), 20 µM (active). Besides, the result in assay [2], in assay [3], in assay [4], in [5], in assay [6] and in assay [7] was inactive. Further, the outcome in assay [8], in [9], in [13], in assay [15], in assay [16] and in [17] was inactive.
With `COP(N)(=S)OC`, the result in assay [1], in assay [2], in assay [3], in assay [4], in assay [5] and in assay [6] was inactive. Besides, the result in assay [7], in assay [8], in assay [9], in [10], in assay [11] and in [12] was inactive. The outcome was “inactive” in [13]; “inactive” in assay [14]; “inactive” with CD40, CD40 (gene 958); “inactive” in assay [15]; “inactive” in assay [16]; “inactive” in [17].
For `COP(=O)(O)OC`, the result in [1], in assay [2], in assay [3], in assay [4], in assay [6] and in assay [7] was inactive. For the same compound, the outcome in [8], in assay [9], in assay [10], in [11], in assay [12] and in [13] was inactive. Also, the outcome was “inactive” in assay [14]; “inactive” with CD40, CD40 (gene 958); “inactive” in assay [15]; “inactive” in assay [16]; “inactive” in assay [17].
For the compound `Nc1ccc2ccccc2c1`, the outcome in assay [1], in assay [2], in assay [3], in assay [4], in assay [6] and in assay [7] was inactive. The outcome in [8], in assay [9], in assay [10], in [11], in [12] and in assay [13] was inactive. The outcome in [14] is “inactive”; in assay [18] it was “inactive”; with CD40, CD40 (gene 958), “inactive”; in assay [15], “inactive”; in assay [16], “inactive”; in assay [17], “inactive”.
For the compound `[N-]=[N+]=[N-]`, the outcome in [1], in assay [2], in [3], in [4], in assay [6] and in assay [7] was inactive. For the same compound, the outcome in assay [8], in assay [9], in assay [10], in [11], in [12] and in assay [13] was inactive. In addition, the outcome in assay [14] was “inactive”; in the assay with CD40, CD40 (gene 958) it was “inactive”; in assay [15], “inactive”; in [16] it was “inactive”; in assay [17], “inactive”.
Regarding `CCCCOCCOP(=O)(OCCOCCCC)OCCOCCCC`, the result in assay [1], in [2], in [3], in assay [4], in assay [19] and in assay [6] was inactive. Moreover, the result in [7], in [8], in assay [9], in assay [10], in [11] and in assay [13] was inactive. Besides, the outcome with CD40, CD40 (gene 958) is “inactive”; in assay [15], “inactive”; in [16], “inactive”; in assay [17], “inactive”. Also, the AC50 in [12] is 16 nM (active); in [14], 3970 nM (active).
For `FC(F)(F)C(F)(C(F)(F)F)C(F)(F)C(F)(F)CC1CO1` (stereo not drawn), the outcome in assay [1], in assay [2], in assay [3], in assay [4], in [19] and in [6] was inactive. The outcome in assay [7], in assay [8], in assay [9], in [10], in assay [11] and in assay [13] was inactive. Further, the outcome in [14] was “inactive”; in the assay with CD40, CD40 (gene 958), “inactive”; in assay [15], “inactive”; in [16] it was “inactive”; in [17], “inactive”.

For the origin of these results see PubChem BioAssay (EPA / NIEHS).
